Counter-ions that a name gives are not always drawn.
The compounds below were run on Neuro-2a (assay: neurite formation score, plate-normalized to DMSO control mean 5.04 (score (0-8 scale)); higher = more or longer neurites). Conditions: 1 µM.
Protocol: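 Neuro-2a mouse neuroblastoma cells in PLL-coated 96-well plates were pre-treated for 1 h in DMEM(+) with each kinase inhibitor at 1 µM, then switched to serum-free DMEM(-) with inhibitor to induce neurite outgrowth and fixed about 2-3 h later. Three blinded observers scored neurite formation from 0 (no neurites) to 8 (long neurites on almost all cells).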

Q: `Cc1ccc(NC(=O)c2ccc(CN3CCN(C)CC3)cc2)cc1Nc1nc(-c2cccnc2)cs1` [Masitinib (AB1010)] was tested. Which neurite formation score did it give?
A: 4.24

Q: How did the neurite formation score turn out when `CS(=O)(=O)c1cccc(CNc2nc(Nc3ccc4c(c3)CCC(=O)N4)ncc2C(F)(F)F)c1` was run?
A: 3.47

Q: For `O=C(Nc1ccc2[nH]nc(-c3ccncc3)c2c1)[C@@H]1CCN(CC(=O)N2CCN(c3ccc(-c4ncccn4)cc3)CC2)C1`, which neurite formation score is on record?
A: 3.8

Q: For `O=c1sn(-c2cccc3ccccc23)c(=O)n1Cc1ccccc1` [Tideglusib], which neurite formation score is on record?
A: 4.21

Q: For `O=C1NC(=O)C(c2cnc3ccccn23)=C1c1cn2c3c(cc(F)cc13)CN(C(=O)N1CCCCC1)CC2`, which neurite formation score is on record?
A: 3.47

Q: With `Clc1ccc(C2(c3ccc(-c4cn[nH]c4)cc3)CCNCC2)cc1` as the compound, how does the neurite formation score read?
A: 5.24

Q: With `Nc1cccc(S(=O)(=O)N2CCCN(S(=O)(=O)c3ccc4c(c3)OCCO4)CC2)c1` as the compound, how does the neurite formation score read?
A: 4.14

Q: For `CN([C@@H](Cc1ccc(OS(=O)(=O)c2cccc3cnccc23)cc1)C(=O)N1CCN(c2ccccc2)CC1)S(=O)(=O)c1cccc2cnccc12`, which neurite formation score is on record?
A: 2.9

Q: Which neurite formation score does the source give for `CCn1c(N)c(C(=O)NC)c(=O)c2ccc(C#CC(C)(O)COC)nc21` (centres undefined) here?
A: 4.54

Q: How did the neurite formation score turn out when `CS(=O)(=O)N1CCC(NC(=O)c2[nH]ncc2NC(=O)c2c(Cl)cccc2Cl)CC1` was run?
A: 4.47

Q: For `CNC(=O)c1ccc(C)c(-n2c(C)cc(OCc3ccc(F)cc3F)c(Br)c2=O)c1`, which neurite formation score is on record?
A: 3.57

Q: Which neurite formation score does the source give for `O=c1cc(N2CCOCC2)oc2c(-c3cccc4c3sc3ccccc34)cccc12` here?
A: 2.9

Q: For `COc1ccc2c(OCc3nnc4ccc(-c5ccccc5)nn34)ccnc2c1`, which neurite formation score is on record?
A: 4.54

Q: `NC1(Cc2ccc(Cl)cc2)CCN(c2ncnc3[nH]ccc23)CC1` was tested. Which neurite formation score did it give?
A: 5.63

Q: Which neurite formation score does the source give for `CNc1nc(-c2ccc3c(N)n[nH]c3c2)cc(N2C[C@@H](C(=O)NC3CCCCC3)CC[C@H]2C)n1` here?
A: 4.88

Q: For `Oc1cccc(-c2nc(N3CCOCC3)c3oc4ncccc4c3n2)c1`, which neurite formation score is on record?
A: 5.24

Q: With `COc1cc(F)c(F)c(Nc2ccc(I)cc2F)c1NS(=O)(=O)C1(C[C@H](O)CO)CC1` [Refametinib] as the compound, how does the neurite formation score read?
A: 4.14

Q: `O=C1NCCc2[nH]c(-c3ccncc3)cc21` was tested. Which neurite formation score did it give?
A: 5.69

Q: For `C=CC(=O)Nc1cccc(Nc2nc(Nc3ccc(NC4CN(CCF)C4)cc3OC)ncc2C(F)(F)F)c1`, which neurite formation score is on record?
A: 4.88

Q: How did the neurite formation score turn out when `COc1cc2nccc(Oc3ccc(NC(=O)C4(C(=O)Nc5ccc(F)cc5)CC4)cc3)c2cc1OC` was run?
A: 3.57

Q: For `NC(=O)Nc1cc(-c2cccc(F)c2)sc1C(=O)N[C@H]1CCCNC1`, which neurite formation score is on record?
A: -0.431

Q: For `O=c1cc(-c2cccc3c2Sc2ccccc2S3)oc(N2CCOCC2)c1`, which neurite formation score is on record?
A: 3.69

Q: With `CC(C)NC[C@@H](C(=O)N1CCN(c2ncnc3c2[C@H](C)C[C@H]3O)CC1)c1ccc(Cl)cc1` as the compound, how does the neurite formation score read?
A: 4.24

Q: `COc1cc(N2CCC(N)CC2)ccc1Nc1ncc(Cl)c(-c2c[nH]c3ccccc23)n1` was tested. Which neurite formation score did it give?
A: 4.63

Q: How did the neurite formation score turn out when `O=C(/C=C/c1ccc(O)c(O)c1)c1ccc(O)cc1O` [Butein] was run?
A: 5.24

Q: How did the neurite formation score turn out when `N[C@@H]1CCCN(c2c(/C=C3\SC(=O)NC3=O)cccc2-c2ccccc2)C1` was run?
A: 5.36

Q: How did the neurite formation score turn out when `O=C(Cc1ccc(-c2ccc(OCCN3CCOCC3)cc2)cn1)NCc1ccccc1` [KX2-391 dihydrochloride] was run?
A: 0.692

Q: For `CNC(=O)c1cc(Oc2ccc(NC(=O)Nc3ccc(Cl)c(C(F)(F)F)c3)c(F)c2)ccn1` [Regorafenib hydrochloride], which neurite formation score is on record?
A: 3.69

Q: How did the neurite formation score turn out when `CC(C)n1nc(-c2ccc3oc(N)nc3c2)c2c(N)ncnc21` was run?
A: 3.96

Q: Which neurite formation score does the source give for `NC(=O)Nc1sc(-c2ccc(F)cc2)cc1C(N)=O` here?
A: 4.36

Q: Which neurite formation score does the source give for `CCCS(=O)(=O)Nc1ccc(F)c(C(=O)c2c[nH]c3ncc(-c4ccc(Cl)cc4)cc23)c1F` [Vemurafenib (PLX4032, RG7204)] here?
A: 3.91

Q: `Oc1cccc(-c2nc(N3CCOCC3)c3oc4ncccc4c3n2)c1` [PI-103 Hydrochloride] was tested. Which neurite formation score did it give?
A: 4.69

Q: With `Cn1cnc2c(F)c(Nc3ccc(Br)cc3F)c(C(=O)NOCCO)cc21` as the compound, how does the neurite formation score read?
A: 3.24

Q: How did the neurite formation score turn out when `N=C(N)NCCC(=O)O` [3-Guanidinopropionic Acid] was run?
A: 5.21

Q: For `Nc1nccc(Oc2ccc(NC(=O)c3c[nH]cc(-c4ccc(F)cc4)c3=O)cc2F)c1Cl`, which neurite formation score is on record?
A: 3.96

Q: How did the neurite formation score turn out when `COc1cc2nccc(Oc3ccc(NC(=O)C4(C(=O)Nc5ccc(F)cc5)CC4)cc3)c2cc1OC` [Cabozantinib malate (XL184)] was run?
A: 2.29

Q: For `O=C1Nc2ccc(I)cc2/C1=C/c1cc(Br)c(O)c(Br)c1`, which neurite formation score is on record?
A: 3.29

Q: For `Cc1ccc(Nc2nccc(N(C)c3ccc4c(C)n(C)nc4c3)n2)cc1S(N)(=O)=O`, which neurite formation score is on record?
A: 3.91

Q: Which neurite formation score does the source give for `COc1cc(Nc2c(C#N)cnc3cc(OCCCN4CCN(C)CC4)c(OC)cc23)c(Cl)cc1Cl` [Bosutinib (SKI-606)] here?
A: 4.57
